Assay results from PubChem BioAssay.
Active and inactive are the calls of the source. Unless noted, the rule behind the calls is not given here.

Assays:
[1] = anti-His antibody binders, primary screen, artefact control for SMM control protein annotation, biochemical, small-molecule microarray, 635 nm fluorescence (AID 1128); conditions: anti-His Alexa647 antibody binding, higher = more signal;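 note: score merges feature fluorescence with signal-to-noise for each printed compound spot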
[2] = test system: Human papillomavirus type 1a E7 protein (residues 1-88); assay: HPV1a E7 small-molecule binders, primary screen, biochemical, small-molecule microarray, residues 1-88, 635 nm (AID 1129); conditions: small-molecule microarray binding, fluorescence 635 nm; higher = more signal
[3] = molecular target: Focal adhesion kinase 1 (Homo sapiens) (UniProt Q05397); assay: small-molecule microarray binders of FAK, primary screen, biochemical, 635/667 nm fluorescence, BSA, DTT (AID 1130); conditions: PTK2 binding, 635 nm fluorescence, higher = more signal;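 note: composite of spot emission at 667 nm and signal to noise over triplicate slides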
[4] = test system: Fibrinogen (Alexa647-labelled); assay: fibrinogen binders on compound microarrays, profiling panel, artefact control for SMM control-protein annotation, biochemical, small-molecule microarray, 635/667 nm fluorescence (AID 1131); conditions: fibrinogen-A647 binding fluorescence, higher = more signal;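 note: z-score merges 667 nm fluorescence with per-spot signal-to-noise over triplicate slides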
[5] = molecular target: Follistatin (Homo sapiens) (UniProt P19883); assay: follistatin binders on small-molecule microarrays, primary screen, biochemical, small-molecule microarray, 635/667 nm fluorescence (AID 1132); conditions: FST binding, 635 nm fluorescence, higher = more signal
[6] = molecular target: Fibroblast growth factor 2 (Homo sapiens) (UniProt P09038); assay: FGF2 binders on small-molecule microarrays, primary screen, biochemical, small-molecule microarray, 635/667 nm fluorescence (AID 1133); conditions: small-molecule microarray binding, FGF2, fluorescence 635/667; higher = more signal
[7] = mitochondrial membrane potential change in A549 cells, profiling panel, cell-based, JC-1 fluorescence, basal, 24 h, 100 nL (AID 1138); conditions: higher = more signal;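 note: A549 lung adenocarcinoma cells under basal conditions with no added stimulus; test concentration not given here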
Lefty1 = Lefty1 binders on small-molecule microarrays, primary screen, biochemical, small-molecule microarray, 635/667 nm fluorescence (AID 1139); conditions: small-molecule microarray binding, fluorescence 635/667; higher = more signal
[8] = test system: wheat germ agglutinin (Triticum aestivum), Alexa647-labelled; assay: wheat germ agglutinin binders on compound microarrays, profiling panel, artefact control for SMM control-protein annotation, biochemical, small-molecule microarray, 635/667 nm fluorescence (AID 1140); conditions: WGA-A647 binding, 635 nm fluorescence, higher = more signal;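 note: score merges 667 nm feature emission with signal to noise over triplicate slides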
[9] = molecular target: Luciferin 4-monooxygenase (Photinus pyralis) (UniProt P08659); assay: firefly luciferase enzyme inhibitors, primary screen, biochemical, luminescence, purified enzyme, 2006 set (AID 1141); conditions: SteadyGlo luminescence, 30 min, higher = more signal, called active from +8 up or from −8 down;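 note: cell-free assay with purified firefly luciferase at 100 ng per well in PBS; test concentration not given here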
[10] = test system: Wnt5a (protein binding on small-molecule microarray); assay: Wnt5a binders on small-molecule microarray, primary screen, biophysical, 635/667 nm fluorescence (AID 1142); conditions: 635 nm fluorescence, higher = more signal;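 note: fluorescence read at 667 nm with signal to noise per printed feature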
[11] = cell viability in Huh7 cells, primary screen, cytotoxicity control for HCV replication inhibitor project, CellTiter-Glo luminescence, basal, 48 h (AID 1143); conditions: Huh7 HCV replicon, higher = more signal, called active from +8 up or from −8 down;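 note: Huh7 hepatoma cells carrying a hepatitis C replication reporter with no stimulus; test concentration not given here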
[12] = P. aeruginosa biofilm formation inhibitors, primary screen, PAO1 strain, BacTiter-Glo luminescence, LB-PBS (AID 1144); conditions: 12 h, higher = more signal
[13] = CREB reporter modulators without forskolin, primary screen, cell-based, PC12, CRE-LacZ reporter, unstimulated (AID 1145); conditions: no forskolin, luminescence, 4.5 h, higher = more signal, called active from +8 up or from −8 down
[14] = CREB reporter modulators under forskolin, primary screen, cell-based, PC12, CRE-LacZ reporter, forskolin-stimulated (AID 1146); conditions: luminescence, 4.5 h, higher = more signal, called active from +8 up or from −8 down;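 note: PC12 cells with 6xCRE LacZ reporter stimulated by forskolin 10 µM; beta-galactosidase reporter signal reflecting CREB driven transcription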
[15] = molecular target: Streptavidin (Streptomyces avidinii) (UniProt P22629); assay: streptavidin binders on small-molecule microarray, primary screen, artefact control for SMM compound annotation, biophysical, 635/667 nm fluorescence (AID 1147); conditions: streptavidin binding, higher = more signal;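 note: signal reflects streptavidin binding to arrayed compounds as a control protein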
[16] = small-molecule binders of probe aInhba, primary screen, biochemical, small-molecule microarray, 635/667 nm fluorescence (AID 1148); conditions: higher = more signal;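 note: score merges 667nm spot fluorescence with signal-to-noise for antibody binding to printed compounds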
Torsin-1A (Homo sapiens) [17] = molecular target: Torsin-1A (Homo sapiens) (UniProt O14656); assay: torsin A binders from cell lysate, primary screen, small-molecule microarray, wild-type, 635/667 nm (AID 1149); conditions: COS7 hTOR1A-WT lysate, 635 nm fluorescence, higher = more signal
Torsin-1A (Homo sapiens) [18] = molecular target: Torsin-1A (Homo sapiens) (UniProt O14656); assay: small-molecule binders of mutant TOR1A in lysate, primary screen, cell lysate, small-molecule microarray, COS7 lysate, 635/667 nm fluorescence (AID 1150); conditions: COS7 hTOR1A mutant lysate, 635 nm fluorescence, higher = more signal;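 note: score pools 667 nm emission and signal to noise measuring lysate protein binding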
[19] = test system: Sonic hedgehog protein (Shh); assay: small-molecule binders of Shh protein, primary screen, biochemical, small-molecule microarray, 635/667 nm fluorescence (AID 1151); conditions: small-molecule microarray binding, 635 nm fluorescence; higher = more signal;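 note: Shh protein binding to compounds spotted on small-molecule microarray slides; score combines spot fluorescence intensity with signal-to-noise across triplicate slides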

Focal adhesion kinase 1 (Homo sapiens), sequence (Q05397 whole entry, looked up): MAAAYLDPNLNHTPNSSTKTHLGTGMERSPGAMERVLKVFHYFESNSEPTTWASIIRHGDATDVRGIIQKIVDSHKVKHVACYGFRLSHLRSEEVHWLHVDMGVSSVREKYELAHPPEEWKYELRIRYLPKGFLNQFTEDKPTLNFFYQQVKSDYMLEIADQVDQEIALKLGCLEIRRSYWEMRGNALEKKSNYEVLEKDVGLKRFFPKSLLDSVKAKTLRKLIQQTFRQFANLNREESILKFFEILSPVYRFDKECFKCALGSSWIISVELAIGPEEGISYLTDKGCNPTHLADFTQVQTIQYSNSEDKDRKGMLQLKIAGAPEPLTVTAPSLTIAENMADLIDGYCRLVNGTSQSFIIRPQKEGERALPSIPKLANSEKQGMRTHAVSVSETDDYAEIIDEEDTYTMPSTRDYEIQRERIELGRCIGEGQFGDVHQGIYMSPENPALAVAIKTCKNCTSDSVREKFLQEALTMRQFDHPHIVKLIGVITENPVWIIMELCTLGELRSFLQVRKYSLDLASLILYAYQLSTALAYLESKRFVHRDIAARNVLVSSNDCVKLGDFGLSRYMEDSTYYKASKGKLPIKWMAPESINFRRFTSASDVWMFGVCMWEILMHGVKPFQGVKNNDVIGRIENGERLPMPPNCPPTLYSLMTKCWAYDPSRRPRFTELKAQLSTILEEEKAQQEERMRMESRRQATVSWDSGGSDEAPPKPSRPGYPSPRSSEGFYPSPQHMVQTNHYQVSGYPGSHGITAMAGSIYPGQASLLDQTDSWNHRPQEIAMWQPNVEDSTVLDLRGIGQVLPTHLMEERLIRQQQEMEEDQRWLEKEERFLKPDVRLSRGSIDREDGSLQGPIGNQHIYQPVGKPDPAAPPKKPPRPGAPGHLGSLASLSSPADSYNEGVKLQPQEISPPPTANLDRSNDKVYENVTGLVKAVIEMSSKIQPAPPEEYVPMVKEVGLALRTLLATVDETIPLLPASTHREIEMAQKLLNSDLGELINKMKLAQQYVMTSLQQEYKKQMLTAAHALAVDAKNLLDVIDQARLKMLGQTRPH
Follistatin (Homo sapiens), sequence (P19883 whole entry, looked up): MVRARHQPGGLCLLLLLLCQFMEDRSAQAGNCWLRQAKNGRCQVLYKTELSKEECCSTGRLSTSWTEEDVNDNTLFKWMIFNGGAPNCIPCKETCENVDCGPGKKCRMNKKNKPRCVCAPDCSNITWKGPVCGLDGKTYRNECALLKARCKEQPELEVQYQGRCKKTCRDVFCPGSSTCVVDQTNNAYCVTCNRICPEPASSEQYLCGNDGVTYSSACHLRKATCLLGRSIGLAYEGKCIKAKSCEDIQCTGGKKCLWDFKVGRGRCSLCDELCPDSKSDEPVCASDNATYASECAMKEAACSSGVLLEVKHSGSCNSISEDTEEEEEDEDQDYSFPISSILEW
Streptavidin (Streptomyces avidinii), sequence (P22629 whole entry, looked up): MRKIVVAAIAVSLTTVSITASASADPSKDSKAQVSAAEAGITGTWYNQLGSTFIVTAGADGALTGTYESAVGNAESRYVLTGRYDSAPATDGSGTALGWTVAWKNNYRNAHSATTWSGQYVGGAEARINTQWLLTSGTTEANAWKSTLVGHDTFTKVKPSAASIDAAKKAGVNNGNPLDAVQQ
Fibroblast growth factor 2 (Homo sapiens), sequence (P09038 whole entry, looked up): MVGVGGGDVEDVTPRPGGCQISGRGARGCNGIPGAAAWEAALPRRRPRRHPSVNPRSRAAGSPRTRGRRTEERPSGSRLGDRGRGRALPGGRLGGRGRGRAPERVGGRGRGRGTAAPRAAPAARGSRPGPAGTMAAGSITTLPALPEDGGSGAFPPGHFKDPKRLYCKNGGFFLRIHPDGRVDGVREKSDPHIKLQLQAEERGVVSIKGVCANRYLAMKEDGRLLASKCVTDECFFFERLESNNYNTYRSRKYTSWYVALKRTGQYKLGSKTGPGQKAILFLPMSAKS
Torsin-1A (Homo sapiens), sequence (O14656 whole entry, looked up): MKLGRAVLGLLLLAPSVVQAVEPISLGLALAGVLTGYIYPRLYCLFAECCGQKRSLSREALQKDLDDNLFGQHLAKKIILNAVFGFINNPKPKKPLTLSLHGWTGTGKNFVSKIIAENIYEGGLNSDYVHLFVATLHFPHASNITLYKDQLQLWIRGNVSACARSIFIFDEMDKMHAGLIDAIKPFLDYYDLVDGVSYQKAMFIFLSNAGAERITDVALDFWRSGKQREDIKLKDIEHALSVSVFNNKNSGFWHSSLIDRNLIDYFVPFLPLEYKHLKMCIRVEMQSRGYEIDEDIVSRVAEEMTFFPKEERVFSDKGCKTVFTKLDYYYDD
Luciferin 4-monooxygenase (Photinus pyralis), sequence (P08659 whole entry, looked up): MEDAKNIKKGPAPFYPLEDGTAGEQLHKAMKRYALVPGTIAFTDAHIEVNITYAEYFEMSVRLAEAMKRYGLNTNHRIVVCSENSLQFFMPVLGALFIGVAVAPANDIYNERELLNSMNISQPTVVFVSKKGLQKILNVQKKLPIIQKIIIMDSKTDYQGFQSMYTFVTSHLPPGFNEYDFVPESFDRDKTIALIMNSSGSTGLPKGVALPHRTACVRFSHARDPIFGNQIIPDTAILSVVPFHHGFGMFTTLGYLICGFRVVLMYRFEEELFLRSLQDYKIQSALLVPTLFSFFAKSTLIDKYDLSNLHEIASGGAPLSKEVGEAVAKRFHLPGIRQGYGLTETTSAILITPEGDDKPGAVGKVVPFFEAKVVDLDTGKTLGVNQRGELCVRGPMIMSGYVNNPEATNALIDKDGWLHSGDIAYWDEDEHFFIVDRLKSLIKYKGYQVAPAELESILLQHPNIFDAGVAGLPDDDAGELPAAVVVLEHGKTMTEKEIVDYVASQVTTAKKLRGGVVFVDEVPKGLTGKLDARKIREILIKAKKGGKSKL

Row | Compound | composite z-score [1] | composite z-score [2] | composite z-score [3] | composite z-score [4] | composite z-score [5] | composite z-score [6] | z-score [7] | composite z-score (Lefty1) | composite z-score [8] | z-score [9] | composite z-score [10] | z-score [11] | z-score [12] | z-score [13] | z-score [14] | composite z-score [15] | composite z-score [16] | composite z-score (Torsin-1A (Homo sapiens) [17]) | composite z-score (Torsin-1A (Homo sapiens) [18]) | composite z-score [19]
1 | O=C1c2ccccc2[C@](Cc2ccccc2I)(C(=O)NC2CC2)[C@H](c2ccc(CO)cc2)N1Cc1ccccc1C(F)(F)F | 0.0698 | 0.749 | -0.226 | 0.938 | 1.15 | 0.0532 | -0.254 | 1.26 | 1.15 | 0.0135 (inactive) | -0.15 | -4.84 (inactive) | -0.0186 (inactive) | 0.764 (inactive) | -0.5 (inactive) | 0.671 | 1.25 | 0.147 | 0.16 | 0.792
2 | C=CCNC(=O)[C@H]1[C@@H]2C(=O)O[C@@H](c3ccccc3)[C@@H](c3ccccc3)N2[C@@H](c2ccc(OCCO)cc2)[C@]12C(=O)Nc1ccc(C#CCNC(N)=O)cc12 | -0.293 | 1.15 | 0.0494 | 0.936 | 1.41 | 1.05 | -0.837 | 0.767 | 0.912 | -0.0338 (inactive) | 0.314 | -0.384 (inactive) | -0.78 (inactive) | 0.559 (inactive) | 0.123 (inactive) | 0.756 | 0.0857 | 0.207 | 0.125 | 1.61
3 | O=C1OCCC=C[C@H]2OC34C=CCN(c5ccc(Cl)cc5)C(=O)[C@H]3N(CCCCCCO)C(=O)[C@@H]4C12 (stereo not given in full) | -0.6 | -0.611 | -0.469 | -1.17 | -0.841 | -1.12 | 2.21 | -0.831 | -0.533 | -1.65 (inactive) | -0.365 | -0.352 (inactive) | 0.358 (inactive) | 0.0645 (inactive) | -1.34 (inactive) | -0.985 | 0.0333 | 0.132 | -0.175 | -0.341
4 | CC(=O)NCCCC[C@@H]1NC(=O)[C@H]2C[C@@H](C(=O)NCCCCCNC(=O)CS)[C@@H](c3cccc(OCCO)c3)N2C1=O | 2.85 | 0.616 | 0.598 | 0.108 | 1.33 | 1.6 | 0.0396 | 0.157 | 0.29 | -1.36 (inactive) | -0.0417 | 0.321 (inactive) | -0.93 (inactive) | -0.13 (inactive) | 0.908 (inactive) | -0.155 | -0.128 | 0.498 | 0.092 | 1.74
5 | CCCC=C(CCC)[C@@H](NC(=O)CCc1ccccc1)c1ccc(C(F)(F)F)cc1 | 0.608 | 1.16 | 0.398 | 0.973 | 0.809 | 0.94 | 3.02 | 0.17 | 0.71 | 1.31 (inactive) | -0.0114 | -2.08 (inactive) | 0.715 (inactive) | -0.568 (inactive) | 0.318 (inactive) | 1.07 | 0.0374 | 0.983 | 0.801 | -0.37
6 | CCOC(=O)C1=C[C@@H](c2ccccc2)N(S(=O)(=O)c2ccc(C)cc2)[C@H]1c1ccccc1 | 0.421 | 0.574 | 0.681 | -0.276 | 0.379 | 0.466 | 1.47 | 0.543 | 0.197 | 1.94 (inactive) | 0.202 | -1.91 (inactive) | -0.42 (inactive) | -0.275 (inactive) | 0.294 (inactive) | 1.1 | 0.0925 | 0.0157 | 0.176 | 0.212
7 | [N-]=[N+]=NCc1ccccc1C[C@@]1(C(=O)N2CCCCC2)N=C(c2ccc(OCCCO)cc2)O[C@@H]1c1ccccc1CN=[N+]=[N-] | -0.174 | 1.18 | 0.457 | 1.02 | 0.913 | 0.74 | 0.342 | -0.611 | 1.28 | -0.57 (inactive) | 0.599 | -4.29 (inactive) | 0.87 (inactive) | -0.114 (inactive) | 0.872 (inactive) | 0.721 | 0.153 | 0.362 | -0.0699 | -0.306
8 | COC(=O)[C@@]1(Cc2ccccc2CN=[N+]=[N-])N=C(c2ccc(OCCCO)cc2)O[C@H]1c1ccccc1CN=[N+]=[N-] | -0.242 | 0.113 | -0.198 | -0.819 | -0.261 | -0.167 | -0.546 | -1.09 | 0.495 | -2.23 (inactive) | 1.25 | -4.34 (inactive) | -0.166 (inactive) | 1.75 (inactive) | -0.547 (inactive) | -0.754 | -0.154 | -2.13 | 0.0755 | -0.427
9 | COc1ccc([Si](C)(C)[C@@H]2[C@@H](CC(=O)N3Cc4ccccc4C[C@H]3CO)O[C@]3(C(=O)N(c4ccccc4)c4ccccc43)[C@H]2C)cc1 | 2.39 | 0.957 | 0.983 | 0.813 | 1.36 | 1.46 | 0.277 | 1.04 | 1.53 | 0.348 (inactive) | 0.6 | -4.81 (inactive) | -0.751 (inactive) | 2.36 (inactive) | 0.931 (inactive) | 0.627 | 0.128 | 1.56 | 0.871 | 1.47
10 | O=C1O[C@H](c2ccccc2)[C@H](c2ccccc2)N2[C@H]1[C@@H](C(=O)N1CCCCCCC1)[C@]1(C(=O)Nc3ccc(C#CC4(O)CCCCCC4)cc31)[C@H]2c1ccc(O)cc1 | 0.821 | 1.22 | 1.75 | 0.545 | 1.4 | 1.37 | 0.706 | 1.27 | 0.757 | -0.0026 (inactive) | 1.19 | -3.1 (inactive) | -0.555 (inactive) | -0.168 (inactive) | -0.219 (inactive) | 2.76 | 1.77 | 1.13 | 1.49 | 1.45
